# Reference: PubChem BioAssay (NCATS)
# Results filed as inconclusive are left out. A call without a number means that no potency is given here. Unmarked numbers belong to inactive results. Calls of active or inactive are those of the source. The call rests on the fitted dose curve; in most records, active means well fitted curve in the direction sought with a large enough effect; inconclusive means small, poorly fitted or top-dose-only effect, or another doubt; inactive means no such curve, though single readings can be large; an effect the other way counts as inactive or inconclusive.
# Tests used:
# [1] = molecular target: Rap guanine nucleotide exchange factor 3 (Homo sapiens) (UniProt O95398); experiment: Confirmatory qHTS for agonist of cAMP-regulated guanine nucleotide exchange factor 3 (EPAC1) (AID 1645881);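 further: EPAC1 catalysed release of BODIPY-GDP from Rap1B seen as fluorescence loss; nearly all actives have a fitted effect of over 75% in size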
# Sequence of Rap guanine nucleotide exchange factor 3 (Homo sapiens) (O95398 whole entry, looked up): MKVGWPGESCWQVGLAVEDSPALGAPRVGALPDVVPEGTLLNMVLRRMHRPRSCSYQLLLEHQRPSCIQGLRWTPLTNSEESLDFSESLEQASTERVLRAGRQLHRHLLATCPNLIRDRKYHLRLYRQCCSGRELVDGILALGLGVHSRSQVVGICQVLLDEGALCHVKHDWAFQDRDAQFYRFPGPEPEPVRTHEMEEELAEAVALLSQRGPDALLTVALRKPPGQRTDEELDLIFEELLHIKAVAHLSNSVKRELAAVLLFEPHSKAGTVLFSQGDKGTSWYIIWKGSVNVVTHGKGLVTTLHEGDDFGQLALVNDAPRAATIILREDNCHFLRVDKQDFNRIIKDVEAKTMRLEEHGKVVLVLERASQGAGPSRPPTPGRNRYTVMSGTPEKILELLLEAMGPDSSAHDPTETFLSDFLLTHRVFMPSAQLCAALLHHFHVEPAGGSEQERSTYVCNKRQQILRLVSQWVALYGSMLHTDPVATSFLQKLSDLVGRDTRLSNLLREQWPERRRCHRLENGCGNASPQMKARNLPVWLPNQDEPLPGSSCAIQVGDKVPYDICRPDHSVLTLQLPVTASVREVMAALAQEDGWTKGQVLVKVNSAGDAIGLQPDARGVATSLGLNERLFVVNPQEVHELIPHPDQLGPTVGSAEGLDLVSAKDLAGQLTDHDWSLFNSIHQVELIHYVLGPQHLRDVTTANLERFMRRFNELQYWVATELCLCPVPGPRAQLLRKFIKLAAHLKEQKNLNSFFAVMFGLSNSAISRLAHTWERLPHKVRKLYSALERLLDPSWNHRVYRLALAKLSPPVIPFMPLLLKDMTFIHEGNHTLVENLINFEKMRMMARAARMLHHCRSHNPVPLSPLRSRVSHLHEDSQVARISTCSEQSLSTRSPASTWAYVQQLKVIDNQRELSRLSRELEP
# [2] = molecular target: Rap guanine nucleotide exchange factor 4 (Homo sapiens) (UniProt Q8WZA2); experiment: Confirmatory qHTS for agonist of cAMP-regulated guanine nucleotide exchange factor 4 (EPAC2) (AID 1645884);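 further: nucleotide exchange releases bodipy-GDP from Rap1 and this lowers its fluorescence; nearly all actives have a fitted effect of over 65% in size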
# Sequence of Rap guanine nucleotide exchange factor 4 (Homo sapiens) (Q8WZA2 whole entry, looked up): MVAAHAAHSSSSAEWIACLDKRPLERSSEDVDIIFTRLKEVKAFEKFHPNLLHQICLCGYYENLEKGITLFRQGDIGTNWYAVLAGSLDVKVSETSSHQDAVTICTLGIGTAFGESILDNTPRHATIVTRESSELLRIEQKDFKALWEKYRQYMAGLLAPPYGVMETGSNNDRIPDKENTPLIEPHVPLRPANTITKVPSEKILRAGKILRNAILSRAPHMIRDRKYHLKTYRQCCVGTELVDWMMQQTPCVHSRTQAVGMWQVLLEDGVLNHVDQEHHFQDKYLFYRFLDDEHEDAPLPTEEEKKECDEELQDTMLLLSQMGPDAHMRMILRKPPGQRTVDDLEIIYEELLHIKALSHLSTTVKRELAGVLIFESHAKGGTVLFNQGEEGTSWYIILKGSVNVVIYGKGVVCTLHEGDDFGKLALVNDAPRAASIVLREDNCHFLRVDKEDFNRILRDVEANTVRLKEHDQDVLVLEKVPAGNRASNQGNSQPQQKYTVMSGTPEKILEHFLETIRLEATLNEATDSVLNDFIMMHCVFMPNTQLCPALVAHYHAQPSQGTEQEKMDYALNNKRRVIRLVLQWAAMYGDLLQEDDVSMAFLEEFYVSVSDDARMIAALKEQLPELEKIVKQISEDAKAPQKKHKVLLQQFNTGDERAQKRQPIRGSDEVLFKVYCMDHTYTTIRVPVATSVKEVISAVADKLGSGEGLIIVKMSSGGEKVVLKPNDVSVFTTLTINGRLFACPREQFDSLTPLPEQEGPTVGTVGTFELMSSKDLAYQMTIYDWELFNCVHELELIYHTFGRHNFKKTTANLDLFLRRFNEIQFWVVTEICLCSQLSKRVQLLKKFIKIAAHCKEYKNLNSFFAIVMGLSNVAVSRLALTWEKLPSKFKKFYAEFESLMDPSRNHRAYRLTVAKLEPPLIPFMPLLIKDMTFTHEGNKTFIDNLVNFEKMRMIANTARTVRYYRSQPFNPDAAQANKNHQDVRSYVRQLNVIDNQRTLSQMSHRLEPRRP
# [3] = molecular target: Rap guanine nucleotide exchange factor 4 (Homo sapiens) (UniProt Q8WZA2); experiment: Confirmatory qHTS for antagonist of cAMP-regulated guanine nucleotide exchange factor 4 (EPAC2) (AID 1645885); further: nearly all actives have a fitted effect of over 25% in size; further: potency means the concentration at half of the fitted maximal effect
# [4] = molecular target: Rap guanine nucleotide exchange factor 3 (Homo sapiens) (UniProt O95398); experiment: Counterscreen qHTS for antagonist of cAMP-regulated guanine nucleotide exchange factor 3 (EPAC1) (AID 1645888);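 further: fluorescence loss as bound BODIPY-GDP is released from Rap1B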
# How it was run: (§1)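 Rap1B-BODIPY-GDP 250 nM + GDP 50 uM; cpds 7-pt, final 9.74 nM–152 uM (activator mode) or from 7.32 nM upwards (inhibitor mode); RT; FI 480/540 nm at 5 and 30 min, then ± cAMP, reread.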
# [5] = molecular target: Rap guanine nucleotide exchange factor 3 (Homo sapiens) (UniProt O95398); experiment: Counterscreen qHTS for agonist of cAMP-regulated guanine nucleotide exchange factor 3 (EPAC1) (AID 1645889); further: nearly all actives have a fitted effect of over 40% in size; further: potency means the concentration at half of the fitted maximal effect
# How it was run: as §1
SMILES,Potency [1],activation [2],Potency [3],"activity change, negative = inhibition [4]",activation [5],Potency [2],Potency [4],Potency [5],outcome [3]
Cc1ccc2oc(=O)n(CCOc3ccccc3C)c2c1,inactive,"11.2% [at 17.1 µM, percent relative to cAMP agonist control]",inactive,-6.86% [at 30.8 µM],15.6% [at 30.8 µM],,,,
Cc1ccc(N(Cc2cccs2)C(=O)c2ccco2)cc1,inactive,,inactive,,,inactive,inactive,inactive,
CCOC(=O)COc1ccc(/C=C(\C#N)c2nc3ccc(C)cc3[nH]2)cc1OC,inactive,,inactive,,,inactive,inactive,inactive,
Cc1csc(NC(=O)CSCC(=O)O)c1-c1nc2ccccc2s1,inactive,,inactive,,,inactive,inactive,inactive,
CCOC(=O)Cc1nn(Cc2ccc(Cl)cc2)c(=O)c2ccccc12,inactive,,inactive,,,inactive,inactive,inactive,
Cc1ccc(/C=C/C(=O)Nc2nnc(SCc3ccc(C#N)cc3)s2)o1,inactive,,inactive,,,inactive,inactive,inactive,
CCc1nnc(NS(=O)(=O)c2ccc(NCc3cc(Cl)cc(Cl)c3O)cc2)s1,inactive,,5.36 µM (active),,,inactive,inactive,inactive,
O=C(CSc1nc2ccsc2c(=O)n1NC(=O)c1ccccc1)Nc1nccs1,inactive,,inactive,,,inactive,inactive,inactive,
CC(=O)/C(=N/Nc1ccccc1)Sc1nnc(CCc2ccccc2)n1-c1ccccc1,inactive,,inactive,,,inactive,inactive,inactive,
O=C(O)/C(=C\c1ccc(-c2ccc(F)cc2)o1)c1ccccc1,inactive,,inactive,,,inactive,inactive,inactive,
COc1cccc(C2CC(c3cccs3)=NN2C(=O)c2ccco2)c1O (stereo not given),inactive,"3.1% [at 17.1 µM, percent relative to cAMP agonist control]",inactive,-12.7% [at 30.8 µM],8.43% [at 30.8 µM],,,,
O=C(Nc1cc(C(F)(F)F)ccc1Cl)c1nc2ccccc2nc1N1CCCCC1,inactive,,,,,inactive,inactive,inactive,inactive [at 12.7 µM]
Oc1ccc2ccccc2c1C=Nc1ccc(Cl)cn1,inactive,,inactive,,,inactive,inactive,inactive,
COC(=O)c1ccc2nc(-c3ccc(OC)c(OC)c3)c(Cc3ccccc3)n2c1,inactive,,inactive,,,inactive,inactive,inactive,
Cc1ccc(/C=C(\CCC(=O)O)c2nc3ccccc3s2)cc1[N+](=O)[O-],inactive,"6.79% [at 17.1 µM, percent relative to cAMP agonist control]",inactive,-11.2% [at 30.8 µM],0.0676% [at 30.8 µM],,,,
C[C@H]1CN([C@@H](C)CO)C(=O)c2cccc(NC(=O)C3CC3)c2O[C@H]1CN(C)S(=O)(=O)c1ccccc1,inactive,,inactive,,,inactive,inactive,inactive,
CC(C)CCNc1nc(-c2ccco2)c2c(c1C#N)CCCC2,inactive,,inactive,,,inactive,inactive,inactive,
COc1ccc2c(c1)c(=O)oc1c(C)c(OCc3cc(C(=O)O)oc3C)ccc12,inactive,,inactive,,,inactive,inactive,inactive,

SMILES,Potency [1],activation [2],Potency [3],"activity change, negative = inhibition [4]",activation [5],Potency [2],Potency [4],Potency [5],outcome [3]
COC(=O)c1ccc2nc(-c3ccco3)c(Cc3ccccc3)n2c1,inactive,"7.95% [at 17.1 µM, percent relative to cAMP agonist control]",inactive,-11.9% [at 30.8 µM],10% [at 30.8 µM],,,,
COc1ccc(Nc2nnc(-c3ccc(O)cc3)c3ccccc23)cc1,inactive,"5.03% [at 17.1 µM, percent relative to cAMP agonist control]",inactive,-17.5% [at 30.8 µM],26.4% [at 30.8 µM],,,,
CCc1cc(-c2n[nH]c(C)c2-c2nc(C)cs2)c(O)cc1OC,inactive,"5.22% [at 17.1 µM, percent relative to cAMP agonist control]",inactive,-17% [at 30.8 µM],34.8% [at 30.8 µM],,,,
O=C(O)C/C(=C\c1cc(Cl)c2c(c1)OCO2)c1nc2ccccc2s1,inactive,"-1.81% [at 17.1 µM, percent relative to cAMP agonist control]",inactive,-1% [at 30.8 µM],-1.83% [at 30.8 µM],,,,
Cc1cc(NS(=O)(=O)c2ccc(Nc3nc(-c4ccc(O)cc4)cs3)cc2)no1,inactive,,26.9 µM (active),,,inactive,inactive,inactive,
Cc1oc2c(O)c(O)ccc2c(=O)c1-c1cnn(-c2ccccc2)c1,inactive,"2.28% [at 17.1 µM, percent relative to cAMP agonist control]",inactive,-26.8% [at 30.8 µM],28.8% [at 30.8 µM],,,,
CC1(Cc2ccc(OC(F)(F)F)cc2)C(=O)Nc2ccc(OC(F)(F)F)cc21 (stereo not given),inactive,"-11.8% [at 17.1 µM, percent relative to cAMP agonist control]",inactive,-17.3% [at 30.8 µM],35.9% [at 30.8 µM],,,,
O=C(Nc1c2c(nc3ccccc13)CCCC2)c1ccccc1F,inactive,"-3.93% [at 17.1 µM, percent relative to cAMP agonist control]",inactive,-18.6% [at 30.8 µM],12.9% [at 30.8 µM],,,,
O=C1/C(=C/c2cccc(F)c2)SC(=S)N1NS(=O)(=O)c1ccccc1,inactive,,inactive,,,inactive,inactive,inactive,
O=C(c1ccc(-c2nnc(Nc3cccc(Cl)c3)c3ccccc23)cc1)N1C[C@H]2C[C@H](C1)c1cccc(=O)n1C2,inactive,,inactive,,,inactive,inactive,inactive,
Cc1ccc(C(=O)OCC(=O)c2ccc(CC(=O)N3CCOCC3)s2)c(C)c1,inactive,,inactive,,,inactive,inactive,inactive,
Cc1oc2c(cc(NS(=O)(=O)c3ccc(F)cc3)c3ccccc32)c1C(=O)O,inactive,,75.7 µM (active),,,inactive,inactive,inactive,
O=[N+]([O-])c1cc2c(cc1CN1CCN(CCOCCO)CC1)OCO2,inactive,,inactive,,,inactive,inactive,inactive,
O=[N+]([O-])CC(c1ccccc1)c1c[nH]c2ccccc12 (stereo not given),inactive,,21.3 µM (active),,,inactive,inactive,inactive,
CCCC(=O)OCCNc1cc(SCc2ccco2)c2nonc2c1[N+](=O)[O-],inactive,"4.83% [at 17.1 µM, percent relative to cAMP agonist control]",inactive,14.3% [at 30.8 µM],26.5% [at 30.8 µM],,,,
O=C(COC(=O)[C@@H]1CC(O)CN1S(=O)(=O)c1ccc(Cl)c(Cl)c1)NC(=O)NCc1ccccc1 (stereo not given in full),inactive,,inactive,,,inactive,inactive,inactive,
COc1ccc(S(=O)(=O)Nc2cc(SCC(=O)O)c(O)c3ccccc23)cc1,inactive,,inactive,,,inactive,inactive,56.2 µM (active),
Cn1c(/N=C/c2c(O)ccc3ccccc23)nc2ccccc21,inactive,,inactive,,,inactive,inactive,inactive,
